outcome, Potency and max response data for 8 compounds are collected here from PubChem BioAssay (Tox21).

Test [1] in a line: qHTS assay to identify small molecule antagonists of the estrogen related receptor signaling pathway with the pleiotropic PPARgamma coactivator (PGC) from Tox21 10K library - cell viability counter screen (AID 1224840; active = well fitted cell-killing curve with a large enough effect in the repeat runs, not every such curve was filed as active; note: nearly all actives have a fitted effect of over 40% in size). The method in brief:
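Seeded PGC/ERR cells (2,000/well, 6 h, 37 C/5% CO2) get compound by pin tool; 17.5 h incubation at 37 C; CellTiter-Fluor added, 30 min, fluorescence measured.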

Test [2] in a line: qHTS assay to identify small molecule antagonists of the estrogen related receptor signaling pathway with the pleiotropic PPARgamma coactivator (PGC) from Tox21 10K library (AID 1224841; call rule not given here; note: series mostly up to about 92 µM; actives are mostly falling curves and most rising ones were filed inactive; nearly all actives have a fitted effect of over 50% in size). The method in brief: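 Test chemicals dissolved in DMSO were applied to pre-incubated (6 h) PGC/ERR cells at 2,000 cells/well for an 18 h, 37 C treatment; reporter luminescence was then read using One-Glo.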

The nature of test [3]: qHTS assay to identify small molecule agonists of the estrogen related receptor signaling pathway with the pleiotropic PPARgamma coactivator (PGC) from Tox21 10K library (AID 1224842). Note: nearly all actives have a fitted effect of over 15% in size. The method in brief:
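PGC/ERR reporter cells (NTP line) were seeded 2,000 per well, rested 6 h at 37 C/5% CO2, then pin-dosed with compounds in DMSO for 18 h at 37 C; luciferase read by One-Glo luminescence after 30 min at room temperature.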
A general note: Quantitative high-throughput screening tests each substance at several concentrations.

The target in test [4] is Thyrotropin receptor (Homo sapiens) (UniProt P16473). The test can be described thus: qHTS assay to identify small molecule agonists of the thyroid stimulating hormone receptor (TSHR) signaling pathway (AID 1224843; calls by dose curve; note: nearly all actives have a fitted effect of over 45% in size). The method in brief:
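Using 15 concentrations per compound in triplicate, cAMP production was monitored in TSHR-HEK293 cells after 30 min compound incubation at RT; HTRF reagents followed, with fluorescence intensity recorded after 1 h.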

Test [5] in a line: qHTS assay to identify small molecule agonists of the hypoxia (HIF-1) signaling pathway - cell viability counter screen (AID 1224844; calls by dose curve; note: nearly all actives have a fitted effect of over 50% in size). The method in brief:
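HRE-bla ME-180; 0.5% dFBS; cpd 17 h, 37C, 5% CO2; CellTiter-Glo lum., 30 min RT, post-FRET read, same wells.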

The nature of test [6]: qHTS assay to identify small molecule agonists of H2AX (AID 1224845; active = well fitted activation curve with a large enough effect in the signal ratio in the repeat runs, not every such curve was filed as active; the % refers to the signal ratio). The method in brief:
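Wild-type CHO-K1 cells plated overnight, then exposed 3 hr at 37C to compounds at 15 concentrations (0.76% DMSO). Lysed, then HTRF anti-pH2AX(S139)-cryptate/anti-H2AX-d2 detection after 24 hr at room temperature; emissions 665 and 620 nm.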

Test [7] can be described thus: qHTS assay to identify small molecule agonists of the hypoxia (HIF-1) signaling pathway (AID 1224846; active = well fitted activation curve with a large enough effect in the signal ratio in the repeat runs, not every such curve was filed as active; the % refers to the signal ratio). Put shortly:
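Reporter induction in HRE-bla ME-180 cells is taken as agonism: cells sit 5 hrs after plating, receive compounds or DMSO only, incubate 17 hrs at 37C under 5% CO2, and are loaded with CCF4-AM for beta-lactamase FRET measurement.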

Test [8] is described as follows: qHTS assay to identify small molecule agonists of H2AX - cell viability counter screen (AID 1224847; calls by dose curve; note: nearly all actives have a fitted effect of over 30% in size; note: potency is the fitted concentration of half-maximal effect). The method in brief: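 For this counter screen, overnight-attached CHO-K1 cells received test compounds (15 concentrations, 0.76% DMSO final); 3 hr later at 37C, CellTiter-Glo reagent was added and luminescence recorded after 30 min at room temperature.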
Test [9] is described as follows: qHTS assay to identify small molecule antagonists of the estrogen related receptor (ERR) signaling pathway from Tox21 library (AID 1224848). Note: nearly all actives have a fitted effect of over 50% in size. The method in brief:
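Tox21 10K compounds in DMSO tested for ERR pathway antagonism in NTP's ERR cell line; 18 h, 37 C exposure; ONE-Glo luminescence.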

A short description of test [10]: qHTS assay to identify small molecule agonists of the estrogen related receptor (ERR) signaling pathway from Tox21 library (AID 1224849; calls by dose curve; note: nearly all actives have a fitted effect of over 15% in size). Put shortly:
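Tox21 compounds tested for ERR agonism in an NTP reporter cell line: 18 h treatment at 37 C, then ONE-Glo luminescence.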

A short description of test [11]: qHTS RealTime-Glo MT Cell Viability Assay in HepG2 cells - 24 hour (AID 1224867). Note: nearly all actives have a fitted effect of over 50% in size. Put shortly:
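HepG2 suspension premixed with RealTime-Glo reagents is plated at 600 cells per well and left 5 h at 37 C/5% CO2. Compounds in DMSO then go in, and bioluminescence reflecting viable cell number is recorded over 40 h.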

Test [12] in a line: qHTS RealTime-Glo MT Cell Viability Assay in HEK293 cells - 32 hour (AID 1224868). Put shortly:
(§1)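 Reads taken at 0, 8, 16, 24, 32 and 40 h from the same wells. HEK293 cells (600/well) carried RealTime-Glo reagents from seeding, with compound added after a 5 h settle at 37 C.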

The nature of test [13]: A CellTox Green Cytotoxicity Assay to monitor cytotoxicity in HEK293 cells - 0 hour (AID 1224869). Note: nearly all actives have a fitted effect of over 50% in size. The method in brief:
(§2)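 Tox21 screen in HEK293: membrane-impermeant cyanine dye fluoresces on binding dead-cell DNA; compound pinned 5 h post-seeding, plates held at 37 C, signal read repeatedly through 40 h.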

Test [14] is described as follows: qHTS RealTime-Glo MT Cell Viability Assay in HepG2 cells - 40 hour (AID 1224870). Note: nearly all actives have a fitted effect of over 50% in size. Put shortly:
(§3)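 HepG2 cells mixed with RealTime-Glo MT reagents (NanoLuc plus cell-permeant prosubstrate) were seeded at 600 cells/well, incubated 5 h at 37 C/5% CO2, then pinned with compounds in DMSO; nonlytic luminescence tracked viability during 40 h treatment.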

The nature of test [15]: A CellTox Green Cytotoxicity Assay to monitor cytotoxicity in HEK293 cells - 40 hour (AID 1224871). Note: nearly all actives have a fitted effect of over 45% in size. The method in brief: as §2
Test [16] in a line: qHTS RealTime-Glo MT Cell Viability Assay in HEK293 cells - 16 hour (AID 1224872). Note: nearly all actives have a fitted effect of over 50% in size. Note: potency is the fitted concentration of half-maximal effect. The method in brief: as §1
Test [17] is described as follows: qHTS RealTime-Glo MT Cell Viability Assay in HepG2 cells - 8 hour (AID 1224873). Note: nearly all actives have a fitted effect of over 55% in size. Put shortly:
as §3

A short description of test [18]: qHTS RealTime-Glo MT Cell Viability Assay in HEK293 cells - 40 hour (AID 1224874). Note: nearly all actives have a fitted effect of over 50% in size. The settings on record: RealTime-Glo luminescence; max response: stronger effect = lower value. Put shortly: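 HEK293 + NanoLuc + prosubstrate, 600 cells/well; 5 h, 37 C/5% CO2; compound 23 nL in DMSO by pintool; 37 C; luminescence read at 0, 8, 16, 24, 32 and 40 h time points.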
Test [19] has as its target Nuclear receptor subfamily 1 group I member 3 (Homo sapiens) (UniProt Q14994). The test can be described thus: qHTS assay to identify small molecule agonists of the constitutive androstane receptor (CAR) signaling pathway (AID 1224839).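 Note: HepG2 cells stably carrying human CAR and a CYP2B6 luciferase reporter; series mostly up to about 92 µM; nearly all actives have a fitted effect of over 15% in size.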 Put shortly:
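Readout: firefly luciferase luminescence via ONE-Glo. System: HepG2 double-stable for hCAR and CYP2B6-2.2kb. Conditions: 15-point compound titration, PK11195 at 0.75 uM final, 24 h incubation.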

The nature of test [20]: A CellTox Green Cytotoxicity Assay to monitor cytotoxicity in HEK293 cells - 24 hour (AID 1224875). Note: series mostly up to about 77 µM; nearly all actives have a fitted effect of over 45% in size. Put shortly: as §2

Values without a mark were called inactive. Inconclusive results are not listed. The source made the active and inactive calls. Unless noted, calls come from the whole dose curve; as a rule, active = well fitted curve in the direction sought with a large enough effect in the repeat runs; inconclusive = weak or mixed curves; inactive = no such curve, though single readings can be large; an effect the other way counts as inactive or inconclusive.
% is set by controls: 0 for no effect and ±100 for the full control effect.

Chain of Nuclear receptor subfamily 1 group I member 3 (Homo sapiens) (Q14994 whole entry, looked up): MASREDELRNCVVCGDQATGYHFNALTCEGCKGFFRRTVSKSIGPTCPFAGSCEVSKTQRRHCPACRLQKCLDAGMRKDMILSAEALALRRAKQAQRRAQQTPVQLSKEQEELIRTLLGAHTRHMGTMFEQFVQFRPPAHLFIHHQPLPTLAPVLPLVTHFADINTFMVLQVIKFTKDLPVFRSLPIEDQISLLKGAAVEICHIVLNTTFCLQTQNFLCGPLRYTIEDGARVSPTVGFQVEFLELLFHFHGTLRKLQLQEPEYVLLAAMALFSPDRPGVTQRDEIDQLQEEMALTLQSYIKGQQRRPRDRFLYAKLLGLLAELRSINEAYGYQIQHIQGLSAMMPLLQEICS
Chain of Thyrotropin receptor (Homo sapiens) (P16473 whole entry, looked up): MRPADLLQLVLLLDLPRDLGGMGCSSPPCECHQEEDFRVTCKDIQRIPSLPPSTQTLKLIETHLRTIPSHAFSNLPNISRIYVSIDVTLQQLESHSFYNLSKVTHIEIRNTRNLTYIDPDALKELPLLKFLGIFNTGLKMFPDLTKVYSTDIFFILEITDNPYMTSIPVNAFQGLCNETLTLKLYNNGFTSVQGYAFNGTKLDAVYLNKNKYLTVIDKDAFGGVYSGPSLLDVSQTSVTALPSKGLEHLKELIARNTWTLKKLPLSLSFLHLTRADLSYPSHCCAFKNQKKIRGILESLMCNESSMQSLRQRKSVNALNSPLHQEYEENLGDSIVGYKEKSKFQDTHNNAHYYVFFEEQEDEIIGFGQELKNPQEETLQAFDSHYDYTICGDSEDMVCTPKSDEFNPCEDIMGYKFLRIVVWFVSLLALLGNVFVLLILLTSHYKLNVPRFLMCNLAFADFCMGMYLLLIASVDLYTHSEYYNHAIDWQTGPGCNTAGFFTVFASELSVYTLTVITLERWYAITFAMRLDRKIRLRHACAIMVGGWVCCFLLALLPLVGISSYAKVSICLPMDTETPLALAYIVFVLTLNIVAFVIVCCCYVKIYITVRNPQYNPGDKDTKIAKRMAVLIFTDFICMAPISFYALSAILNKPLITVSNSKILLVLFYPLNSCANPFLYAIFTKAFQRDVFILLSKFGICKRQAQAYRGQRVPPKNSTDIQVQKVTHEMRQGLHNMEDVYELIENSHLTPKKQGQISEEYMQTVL

For the compound `NC(=O)C1(N2CCCCC2)CCN(CCCC(=O)c2ccc(F)cc2)CC1`, the outcome in test [1], in test [3], in test [4], in test [5], in [6] and in test [7] was inactive. Moreover, the result in test [10], in test [11], in test [14] and in [17] was inactive. In addition, the Potency entry in test [2], in test [8], in [9], in test [12], in [13] and in test [15] was “inactive” in each case. The Potency entry in test [16] is “inactive”. Also, the max response in test [18] was -22.3%.
For `CCCCOC(=O)[C@@H](C)Oc1ccc(Oc2ccc(C(F)(F)F)cn2)cc1`, the Potency result in test [19], in test [13] and in test [15] was “inactive” in each case. The compound was classed as inactive in test [1], in [5], in test [6], in [11], in test [14] and in test [17]. Besides, the Potency in test [16] was 31.1 µM (active).
For the compound `CC(C)C(=O)c1ccccc1`, the compound was called inactive in test [1], in test [3], in test [4], in test [5], in test [6] and in [7]. The call in [10], in test [11] and in test [14] was inactive. The Potency entry in [2], in test [8], in [9], in test [12], in test [13] and in [15] was “inactive” in each case. Besides, the Potency result in [16] and in test [20] was “inactive” each time. Moreover, in test [18], the max response was -17.8%.
For the compound `c1ccccc1`, the outcome in [1], in test [3], in [4], in [5], in [6] and in test [7] was inactive. For the same compound, the compound was classed as inactive in test [10], in [11] and in test [17]. The Potency entry in [2], in test [8], in [9], in test [12], in test [13] and in [15] was “inactive” throughout. For the same compound, the Potency result in test [16] and in [20] was “inactive” in each case. In addition, the max response in test [18] was -3.11%.
`CCc1nccnc1C`: the outcome in [1], in [3], in test [4], in test [5], in test [6] and in test [7] was inactive. The compound was called inactive in test [10], in test [11], in test [14] and in test [17]. Besides, the Potency entry in test [2], in test [8], in [9], in test [12], in test [13] and in test [15] was “inactive” throughout. Moreover, the Potency entry in [16] and in [20] was “inactive” throughout. Moreover, the max response in test [18] is 6.93%.
As to `COc1ccc(N=Nc2cc(C)c(N=Nc3ccc(S(=O)(=O)O)cc3)cc2OC)cc1`, the Potency entry in test [19], in test [12], in test [13], in test [15], in test [16] and in test [20] was “inactive” in each case. The result in test [6], in test [7], in test [11] and in test [17] was inactive. Besides, the Potency in [8] was 101 µM (active). The max response in test [18] was -2.91%.
Turning to `C=COCCOCCOC=C`, the Potency result in test [19], in test [8], in test [12], in test [15], in test [16] and in test [20] was “inactive” each time. Also, the compound was classed as inactive in test [1], in [5], in test [6], in test [7], in [11] and in test [14]. The result in test [17] was inactive. Moreover, in test [18], the max response was -1.05%.
Take `NC(=O)NC(=O)Cc1ccccc1`: the compound was called inactive in test [1], in test [3], in test [4], in test [5], in test [6] and in test [7]. The compound was called inactive in [10], in [11], in [14] and in [17]. The Potency result in [2], in test [8], in test [9], in test [12], in test [13] and in [15] was “inactive” in each case. Further, the Potency entry in test [16] and in test [20] was “inactive” each time. The max response in test [18] was 3.75%.
